# AmpC inh detg = inhibitors of E. coli AmpC beta-lactamase with detergent; Potency, µM (doses to about 114 µM), most hits filed as inhibitors; P00811; AmpC hydrolysis of nitrocefin, absorbance 480 nm, 0.01% Triton; 370,000 compounds, 0.041% hits; further: nearly all actives have a fitted effect of over 25% in size
# Target sequence (P00811 whole entry, looked up): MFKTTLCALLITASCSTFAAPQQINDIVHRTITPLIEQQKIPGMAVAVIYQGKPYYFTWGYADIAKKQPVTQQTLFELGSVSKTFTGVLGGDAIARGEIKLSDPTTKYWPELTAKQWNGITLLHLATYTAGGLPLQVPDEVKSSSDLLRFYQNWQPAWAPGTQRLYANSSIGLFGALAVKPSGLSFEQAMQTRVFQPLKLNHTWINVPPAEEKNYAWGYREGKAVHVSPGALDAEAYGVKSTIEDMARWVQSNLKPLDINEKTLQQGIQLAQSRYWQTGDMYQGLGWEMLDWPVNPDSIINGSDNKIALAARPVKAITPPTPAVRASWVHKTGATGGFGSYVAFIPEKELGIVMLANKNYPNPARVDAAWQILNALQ
#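 AmpC (5.3 nM in the dispensed reagent) in 20 mM phosphate pH 7.0 with 0.01% (detergent screen) or 0.0001% Triton X-100 was preincubated with compounds for 15 min at room temperature. Nitrocefin was then added from an 800 uM solution, and hydrolysis was followed at 480 nm.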
# SARS PLpro yeast = inhibitors of SARS-CoV papain-like protease in yeast | S. cerevisiae expressing SARS-CoV PLpro, growth rescue | Potency, µM (series often up to 32.9 µM), usual class: activators | 330,000 compounds, 0.19% hits; calls by dose curve; further: nearly all actives have a fitted effect of over 55% in size
# RE007 growth inh = less growth of the S. pombe RE007 Vpr strain; S. pombe RE007 Vpr strain, BacTiter-Glo ATP luminescence, 24 h; Potency, µM (top dose mostly 92.2 µM), most hits filed as inhibitors; AID 651644; 360,000 compounds, 0.21% hits; active means well fitted falling curve with a large enough effect; inconclusive means small, poorly fitted or top-dose-only effect; inactive means no such curve, though single readings can be large or run the other way; further: nearly all actives have a fitted effect of over 50% in size
#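 Fission yeast RE007 carrying one integrated HIV-1 vpr copy, seeded at OD 0.01 in PMG+AL medium with 23 nL pinned compound. Grown 24 h at 30 degrees; viability read by BacTiter-Glo luminescence after 5 min.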
# Tb PYK inh = inhibitors of Trypanosoma brucei pyruvate kinase. Q57TT1. 410,000 compounds, 0.12% hits. TbPYK enzyme, Kinase-Glo Plus ATP luminescence, 45 min. Potency, µM (doses to about 76.8 µM), usual class: inhibitors; further: nearly all actives have a fitted effect of over 50% in size
#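 Activity of T. brucei pyruvate kinase was followed by Kinase-Glo Plus luminescence after the enzyme reacted 45 min at room temperature with 130 uM ADP (final) and substrate. Test compounds were added before ADP at multiple concentrations.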
# Sm TGR block = blocks Schistosoma mansoni thioredoxin glutathione reductase; Q962Y6; purified TGR, DTNB reduction, TNB absorbance 405 nm; Potency, µM (series often up to 114 µM), most hits filed as inhibitors; 360,000 compounds, 3% hits; further: nearly all actives have a fitted effect of over 60% in size
#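 TGR 20 nM + NADPH 100 uM (dispensed conc.), cpd preinc 15 min RT; start with NADPH (500 uM addition) then DTNB (15 mM addition). Kinetic TNB absorbance, 405 nm filter. Four-parameter Hill fit across titration.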
# AmpC inh no detg = blocks E. coli AmpC beta-lactamase in detergent-free assay | P00811 | AmpC nitrocefin hydrolysis, absorbance 480 nm, 0.0001% Triton | Potency, µM (series often up to 57.1 µM), hits mostly inhibitors | 330,000 compounds, 0.52% hits | AID 485341; further: nearly all actives have a fitted effect of over 20% in size
#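 AmpC (5.3 nM in the dispensed reagent) in 20 mM phosphate pH 7.0 with 0.01% (detergent screen) or 0.0001% Triton X-100 was preincubated with compounds for 15 min at room temperature. Nitrocefin was then added from an 800 uM solution, and hydrolysis was followed at 480 nm.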
# Hits are given with their value; i = inactive; ? = inconclusive; nt = no result given. In the library only some 3.3% were active in any assay of this set; here they are far more common. Unless noted, the call rests on the fitted dose curve; in most records, active means well fitted curve in the direction sought with a large enough effect; inconclusive means small, poorly fitted or top-dose-only effect, or another doubt; inactive means no such curve, though single readings can be large; an effect the other way counts as inactive or inconclusive.
SMILES,AmpC inh detg,SARS PLpro yeast,RE007 growth inh,Tb PYK inh,Sm TGR block,AmpC inh no detg
Cc1ccc(C(=O)N/C(=C/c2ccco2)C(=O)N2CCCCC2)cc1,i,i,i,i,?,i
Cc1ccc(-c2ccc(C(=O)NCCCNC(=O)c3cnccn3)o2)cc1Cl,i,i,i,i,31.6µM,i
CN(C)c1ccc(NC(=S)NC(=O)/C=C/c2ccco2)cc1,i,i,i,i,i,i
Cc1ccccc1CSc1cn(CCNC(=O)c2cccs2)c2ccccc12,i,nt,nt,i,i,nt
CCOc1ccc(OCCN2CCCCC2)cc1,?,i,i,i,i,i
CCCCNc1nc2c(S(=O)(=O)c3ccc(C)cc3)nnn2c2ccsc12,i,nt,nt,i,i,nt
O=C1CC(c2ccccc2)CC2=C1C(c1ccccn1)Nc1ccccc1N2 (stereo not drawn),i,i,i,i,i,i
CCC(C)NC(=O)c1cc(C)no1 (stereo not drawn),i,i,i,i,i,i
CC(C)CNC(=O)CSc1nc(-c2cccs2)cc(C(F)(F)F)n1,i,i,i,i,i,i
Cc1cc(NC(=O)c2sc(Nc3ccc(F)c(Cl)c3)nc2N)no1,i,i,i,i,i,20µM
COc1ccc(N2CCN(C(=O)c3ccc4c(c3)NC(=O)C(CSCc3c(F)cccc3Cl)N4)CC2)cc1 (stereo not drawn),?,i,nt,nt,56µM,i
Cc1cccn2c(=O)c3cc(C(=O)Nc4ccc(Cl)c(Cl)c4)sc3nc12,i,nt,nt,i,i,nt
COc1ccc(CNC(=O)CCn2cccn2)cc1,i,nt,nt,i,i,nt
CC(=O)Nc1ccc(S(=O)(=O)NCCc2csc3nc(-c4cccc(C)c4)nn23)cc1,i,nt,nt,i,i,nt
CN1C(CSCC(F)(F)F)Nc2cc(Cl)c(S(N)(=O)=O)cc2S1(=O)=O (stereo not drawn),nt,nt,nt,i,nt,nt
COc1ccccc1N(CC(=O)NCc1ccco1)S(=O)(=O)c1ccc(C)cc1,?,i,i,i,40µM,i
Cc1ccc(N2CC(NC(=O)c3ccc4c(c3)OCO4)CC2=O)cc1 (stereo not drawn),i,nt,nt,i,i,nt
COc1cc(/C=C2/N=C(C3CCCCC3)OC2=O)cc(OC)c1OC,i,i,i,i,?,i
Cc1c(NC(=S)NC(=O)c2ccc(-c3ccc(Cl)cc3)o2)cccc1C(=O)O,i,i,i,i,13µM,i
Cc1nnc(C)c2c(C)n(-c3ccccc3)c(C)c12,i,i,i,i,i,i
Cc1cc(-c2nn3c(-c4ccccc4)nnc3s2)c2ccccc2n1,i,i,i,i,i,i
O=c1c2ccccc2nc(/C=C/c2ccc([N+](=O)[O-])cc2)n1CCCO,?,i,i,i,i,i
Nc1ccc(N)c(C(=O)O)c1,i,i,i,i,18µM,i
CS(=O)(=O)c1ccc(S(=O)CC(=O)OCc2ccccc2)c([N+](=O)[O-])c1 (stereo not drawn),i,i,i,i,2.5µM,i
O=C(CCc1ccc(O)c(O)c1)N/N=C/c1cc2c(cc1[N+](=O)[O-])OCO2,?,?,i,?,16µM,i
COc1ccc(S(=O)(=O)CCC(=O)NCCc2ccc(S(N)(=O)=O)cc2)cc1,i,i,i,i,40µM,i
Cc1onc(-c2c(F)cccc2Cl)c1C(=O)Nc1cccc(S(=O)(=O)NCc2ccco2)c1,i,i,i,i,28µM,i
O=C(N/N=C/c1ccccc1C(=O)O)c1cccc(S(=O)(=O)Nc2cc(Cl)ccc2Cl)c1,i,i,i,i,i,12.6µM
